Sampled rows, rich in hits. Any-hit rate of the full collection: about 3%.
SENP6 block = SENP6 protease inhibitors, primary screen, biochemical, luminescence, uHTS | Sentrin-specific protease 6 (Homo sapiens), Q9GZR1 | Recombinant SENP6 catalytic domain, aminoluciferin luminescence | inhibition, % at 10 µM | 1.8% of 330,000 active;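 active = inhibition above about 50% at the single tested dose, limit read from the data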;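 note: plate controls were DMSO wells with enzyme for no effect and DMSO wells lacking enzyme for full effect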
PPC-1+TRAIL kill = compounds killing PPC-1 cancer cells with TRAIL present, primary screen, TRAIL potentiator project, ATPLite luminescence, uHTS; PPC-1 cells + TRAIL, ATPLite viability luminescence; cell killing (% activity), % at 4 µM or 5 µM; 0.41% of 220,000 active;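 active = cell killing above 50% in the first pass at 4 µM, then a duplicate retest at 5 µM averaging 50% or more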;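 note: plate controls were cells with TRAIL plus DMSO for no effect and medium-only wells lacking cells for full effect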
TRAIL sens C8 = viability loss with TRAIL in NB7+C8 cells, primary screen, TRAIL sensitizer project, cell-based, ATPlite luminescence; inhibition (viability loss, TRAIL sensitization), % at 10 µM; 1% of 360,000 active;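 active = compounds causing at least 50% loss of cell viability in the single-dose screen, relative to plate controls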
SENP8 block-1 = SENP8 protease inhibitors, primary screen, biochemical, luminescence; Sentrin-specific protease 8 (Homo sapiens), Q96LD8; purified SENP8, Z-RLRGG-aminoluciferin cleavage; inhibition, % at 10 µM; 1.2% of 330,000 active; AID 2540, 2010; in the data active = inhibition above about 50%
SENP7 block = SENP7 protease inhibitors, primary screen, biochemical, luminescence, uHTS | recombinant SENP7, Z-RLRGG-aminoluciferin luminescence, 40 min | inhibition, % at 5 µM | 1.5% of 330,000 active | AID 434973, 2010;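 active = inhibition above about 50% at the single test dose, limit read from the data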;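 note: plate controls were DMSO with enzyme for no effect and no enzyme buffer wells for full effect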
Target sequence (Q9BQF6 706-1050 limits assumed): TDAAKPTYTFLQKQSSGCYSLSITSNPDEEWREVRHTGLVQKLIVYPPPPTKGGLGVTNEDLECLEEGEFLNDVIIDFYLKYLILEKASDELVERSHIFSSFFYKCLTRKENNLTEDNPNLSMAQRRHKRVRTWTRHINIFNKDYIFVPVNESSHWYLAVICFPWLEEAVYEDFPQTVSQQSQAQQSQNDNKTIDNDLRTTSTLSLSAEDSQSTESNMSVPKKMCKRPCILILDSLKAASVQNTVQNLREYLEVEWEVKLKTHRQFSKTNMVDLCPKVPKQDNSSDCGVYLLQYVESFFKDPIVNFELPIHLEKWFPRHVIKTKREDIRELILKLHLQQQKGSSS
SENP8 block-2 = human SENP8 protease inhibitors, primary screen, biochemical, fluorescence, Nedd8 protein substrate, uHTS; recombinant SENP8; 0.64% of 360,000 active; inhibition, % at 20 µM; Sentrin-specific protease 8 (Homo sapiens), Q96LD8; AID 602440, 2012; in the data active = inhibition mostly above about 40%, no sharp cut-off; inactive = mostly below about 27%
SENP8 confirm = SENP8 protease inhibitors, retest, confirmation, biochemical, luminescence, single concentration | shares compounds with SENP7 block | Recombinant SENP8, Z-RLRGG-aminoluciferin luminescence, 60 min | inhibition, % at 12.5 µM | 40% of 6,200 active | AID 488912, 2010;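 active = mean inhibition across replicates above about 50%, limit read from the data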
SENP6 confirm = SENP6 protease inhibitors, confirmation, biochemical, luminescence, single concentration | shares compounds with SENP7 block | recombinant SENP6, Z-RLRGG-aminoluciferin luminescence | inhibition, % at 12.5 µM | 58% of 6,200 active
SENP7 confirm = SENP7 protease inhibitors, retest, confirmation, biochemical, luminescence, single concentration. shares compounds with SENP7 block. recombinant SENP7, Z-RLRGG-aminoluciferin luminescence, 40 min. inhibition, % at 12.5 µM. 69% of 6,200 active
Casp3 select = caspase-3 protease inhibitors, confirmation, selectivity assay for SENP inhibitor project, biochemical, single concentration; shares compounds with SENP7 block; purified caspase-3, Z-DEVD-aminoluciferin luminescence, 60 min; inhibition, % at 12.5 µM; 60% of 6,200 active; AID 488918, 2010;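 active = mean inhibition above about 50%, limit read from the data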;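 note: plate controls were enzyme with DMSO for no effect and wells without caspase-3 for full effect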
Target sequence (P42574 28-227 limits assumed): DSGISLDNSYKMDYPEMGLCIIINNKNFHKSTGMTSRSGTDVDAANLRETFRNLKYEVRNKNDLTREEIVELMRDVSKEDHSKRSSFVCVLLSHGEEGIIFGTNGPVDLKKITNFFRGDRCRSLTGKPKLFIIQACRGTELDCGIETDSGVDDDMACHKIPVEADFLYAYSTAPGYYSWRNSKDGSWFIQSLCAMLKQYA
SENP luc ctr = interferes with luciferase luminescence in SENP counter-screen; shares compounds with SENP7 block; Pre-incubated SENP8/Z-RLRGG-aminoluciferin, luciferase luminescence interference; inhibition, % at 12.5 µM; 39% of 6,200 active;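 active = mean inhibition above about 50% when retested at one dose, limit read from the data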;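 note: plate controls were DMSO wells with completed reaction for no effect and substrate without enzyme for full effect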
* = called active by the depositor; i = inactive; . = no result shown.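 Rule for the calls, unless noted: active = mean inhibition above about 50% in the one-dose retest (limit read from the data); inactive = the rest.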

SMILES	SENP6 block	PPC-1+TRAIL kill	TRAIL sens C8	SENP8 block-1	SENP7 block	SENP8 block-2	SENP8 confirm	SENP6 confirm	SENP7 confirm	Casp3 select	SENP luc ctr
COc1c(O)ccc(/C=C(\C#N)c2nc3ccccc3[nH]2)c1[N+](=O)[O-]	54*	5	-2	14	14	-22	27	28	59*	23	48
CCN(C(=O)Cn1c(Cl)nc2c1c(=O)n(C)c(=O)n2C)C1CCCCC1	-26	.	-8	-5	0	4	.	.	.	.	.
CCc1ccc(-c2nc(CS(=O)CC(=O)NCc3ccco3)c(C)o2)cc1 (stereo unspecified)	-10	.	-4	4	0	-25	.	.	.	.	.
Nc1ccc2nn(-c3cccc4ccccc34)nc2c1	79*	22	12	85*	77*	-490	-3	27	16	6	7
COc1cc(OC)cc(C(=O)NCCN2C(=O)S/C(=C\c3cccs3)C2=O)c1	-35	10	3	-18	-9	12	.	.	.	.	.
COc1ccc2nc(NC(C)=O)sc2c1	-5	10	7	5	31	28	.	.	.	.	.
CN1/C(=C/C(=O)COC(=O)C2COc3ccccc3O2)C(C)(C)c2ccccc21 (stereo unspecified)	.	.	5	.	.	-341	.	.	.	.	.
O=C(N/N=C/c1c(Cl)cccc1Cl)c1ccc(F)cc1	-16	-7	-2	-9	-9	3	.	.	.	.	.
NC(=S)Nc1cccc2cc3ccccc3cc12	61*	30	16	49	19	-264	51*	60*	74*	28	61*
Cc1cccc2nc(CSc3ccccc3N)cn12	14	.	16	-6	-4	10	.	.	.	.	.
CC1=NN(C(N)=S)C(=O)C1N=Nc1ccccc1O (stereo unspecified)	7	.	-6	-4	-9	13	.	.	.	.	.
Cc1ccc(C(=O)Nc2cccc3cccnc23)cc1C	69*	.	-2	51*	63*	-7	43	63*	86*	43	40
COc1ccc2nc(NC(=O)c3cccs3)sc2c1	96*	47	-8	94*	97*	12	2	4	-3	10	17
COc1ccc(CN=C2Nc3ccccc3CS2)cc1	92*	32	14	80*	85*	6	86*	86*	97*	81*	88*
N#C/C(=C(/O)c1ccc([N+](=O)[O-])s1)c1nc2ccccc2[nH]1	20	26	44*	3	52*	32	5	8	6	16	5
O=c1oc2cc(O)ccc2cc1-c1ccccc1	90*	.	5	91*	88*	-363	94*	94*	99*	92*	92*
COc1ccc(OC)c(C2CC(=O)N3CN(c4ccc(C)c(Cl)c4)CSC3=C2C#N)c1 (stereo unspecified)	4	-10	10	8	11	6	.	.	.	.	.
Cc1ccccc1CC(=O)Nc1ccc(C(=O)N2CCCC2)cc1	41	.	16	17	55*	8	44	40	69*	78*	53*
O=C(O)c1ccc(NS(=O)(=O)Cc2ccc(Cl)c(Cl)c2)cc1	.	.	7	.	.	-5	.	.	.	.	.
CCOC(=O)c1sc(NC(=O)c2cc3c(s2)CCC(C)C3)nc1C (stereo unspecified)	20	11	-5	7	11	-376	.	.	.	.	.
O=C(O/N=C1/CCCc2occc21)c1ccc(Cl)cc1Cl	67*	14	1	55*	73*	5	-2	46	43	53*	25
O=C1C(Nc2ccccc2)=CC(c2ccc(O)cc2)N1c1ccccc1 (stereo unspecified)	58*	11	10	5	3	-452	9	5	-3	4	2
CCN(C(=O)COC(=O)CCCc1c[nH]c2ccccc12)c1c(N)n(Cc2ccccc2)c(=O)[nH]c1=O	.	.	-4	.	.	3	.	.	.	.	.
CCCS(=O)(=O)NC(=O)C1(C)CCN(C(=O)c2cccc3ccccc23)C1 (stereo unspecified)	.	.	-18	.	.	13	.	.	.	.	.
COc1ccc(C(CCN(Cc2ccc(OC)c(OC)c2)C(C)=O)c2ccccc2)cc1 (stereo unspecified)	-8	-9	5	3	1	8	.	.	.	.	.
SMILES	SENP6 block	PPC-1+TRAIL kill	TRAIL sens C8	SENP8 block-1	SENP7 block	SENP8 block-2	SENP8 confirm	SENP6 confirm	SENP7 confirm	Casp3 select	SENP luc ctr
COc1cccc(N=Nc2c(N)[nH][nH]c2=O)c1	0	9	8	0	22	38	.	.	.	.	.
CCOC(=O)C1(Cc2ccccc2)C(=O)Nc2ccccc21 (stereo unspecified)	-15	.	8	5	-5	15	.	.	.	.	.
Oc1ccc(/C=N/Nc2nccnc2Cl)cc1	97*	25	-13	98*	99*	-61	98*	99*	102*	98*	98*
Cc1cccc(C(=O)Nc2ccc3ccccc3c2)c1	83*	.	19	73*	75*	7	74*	76*	94*	58*	30
COc1ccc([C@H]2C[C@@H](O)[C@H](n3cc(COC(=O)c4ccccc4)nn3)CN2C(=O)C2CCCCC2)cc1	.	.	1	.	.	2	.	.	.	.	.
CC(C)Cn1c(SC(C)C(=O)NC2CC2)nnc1-c1ccccc1F (stereo unspecified)	3	.	13	8	3	14	.	.	.	.	.
CN1CC=C2C(C#N)=C(N)C(C#N)(C#N)[C@H](c3ccoc3)[C@H]2C1	76*	1	5	27	41	i	12	10	2	-2	-7
Oc1ccc(N=Nc2ccc(Br)cc2)c(O)c1	99*	15	25	96*	89*	27	93*	93*	98*	72*	82*
O=C(CCCO)c1ccc2c(c1)OCCO2	0	9	-2	-2	7	3	.	.	.	.	.
